PubChem BioAssay (NCI)
This is part of a sample that, as a whole, favours compounds with a hit. Of some 83,000 tested, about 20% had one in any assay.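 Method: cells in 96-well plates; compound added at one concentration; 48 h incubation; percent growth measured; values under 10 scored active.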 Values without a mark were called inactive. Calls of active or inactive are those of the source.

Key:
Assay in all cases: NCI-60 one-dose screen, 48 h (100 = growth as untreated, 0 = no growth, -100 = all killed)
Conditions in all cases: 10 µM unless noted
T-47D breast = test system: T-47D breast
BT-549 breast = test system: BT-549 breast
MDA-MB-435 melanoma = test system: MDA-MB-435 melanoma
SW-620 colon = test system: SW-620 colon
MCF7 breast = test system: MCF7 breast
HCT-116 colon = test system: HCT-116 colon
HCC-2998 colon = test system: HCC-2998 colon
KM12 colon = test system: KM12 colon

Row | Structure (SMILES) | growth (T-47D breast) | growth (BT-549 breast) | growth (MDA-MB-435 melanoma) | growth (SW-620 colon) | growth (MCF7 breast) | growth (HCT-116 colon) | growth (HCC-2998 colon) | growth (KM12 colon)
1 | CC(=O)N1N=C(c2ccc(C)cc2)CC1c1ccc(Oc2ccc(Br)cc2)cc1 (stereo unspecified) | 60.6% | 89.3% | 97.6% | 86.7% | 81.8% | 87.3% | 96.9% | 85.5%
2 | COc1cc2ncnc(Nc3ccc(Oc4ccnc(C)c4)c(C)c3)c2cc1NC(=O)CC1CCSS1 (stereo unspecified) | -66% (active) | -48.4% (active) | -33.4% (active) | -33.7% (active) | -69.6% (active) | -65.5% (active) | -88.6% (active) | -68.8% (active)
3 | CCCCN1CCCCn2c1nc1c2c(=O)n(C)c(=O)n1C | 107% | 108% | 107% | 102% | 103% | 104% | 95.9% | 101%
4 | COc1ccc2c(c1)c(-c1nc(-c3cn(C)c4ncccc34)cs1)cn2CCCN1CCCCC1 | 64% | 80.5% | 26% | -22.9% (active) | 34% | -93.2% (active) | 102% | 57.4%
5 | COc1ccc2c(c1)c(-c1nc(-c3c[nH]c4ncccc34)cs1)cn2CCNC(=O)OC(C)(C)C | 9.63% (active) | 84.5% | 94.7% | 96% | 37.3% | 87.6% | 96.6% | 46.1%
6 | N#CC1=C(N)Oc2ccc3ccccc3c2C1c1ccccc1 (stereo unspecified) | 40.8% | 19.8% | -21.6% (active) | 28% | 14.8% | 19.4% | 69.3% | 24.5%
7 | CN1CCN(c2ccc3nc(-c4[nH]ncc4Nc4ncnc5c4OCCCN5)[nH]c3c2)CC1 | -27.4% (active) | -74.2% (active) | -80.1% (active) | -58.1% (active) | -57.2% (active) | -11.8% (active) | -84.2% (active) | -72.7% (active)
8 | C=C(C)[C@@H]1CC[C@]2(C)CC[C@]3(C)[C@H](CC[C@@H]4[C@@]5(C)CCCNC(C)(C)[C@@H]5CC[C@]43C)[C@@H]12 | 76% | 101% | 84.6% | 2.47% (active) | 33.3% | 5.39% (active) | 66% | 66.8%
9 | COc1ccc(C2CC(=O)c3c(nc4ccc(Cl)cc4c3N)C2)cc1 (stereo unspecified) | 109% | 102% | 93.6% | 106% | 95.6% | 100% | 111% | 103%
10 | c1ccc(CN2C(c3ccccc3)=Nc3ccccc3C2c2c[nH]c3ccccc23)cc1 (stereo unspecified) | 27.8% | 96.3% | 39.2% | 27.1% | 23.5% | 14.3% | 41.8% | 56.8%
11 | Cn1cc(-c2csc(-c3cn(CCN)c4ccc(F)cc34)n2)c2cccnc21 | 19% | 89.1% | 53.5% | 52.6% | 36.2% | 77.1% | 91.1% | 47.7%
12 | Nc1ccc(Cl)cn1 | 86.7% | 104% | 106% | 102% | 94.7% | 95.4% | 113% | 100%
13 | Nc1c2c(nc3ccc(Br)cc13)CC(c1ccccc1)CC2=O (stereo unspecified) | 43.1% | 42.9% | -43.4% (active) | 26.1% | 21.1% | 31.9% | 62.9% | 24.7%
14 | CCCCn1c(-c2ccc(O)cc2)cn2c3c(=O)[nH]c(=O)n(C)c3nc12 | 64.6% | 76.5% | -13.1% (active) | 36.6% | 41.7% | 45.4% | 72.3% | 59.9%
15 | Cc1nc([P+](c2ccccc2)(c2ccccc2)c2ccccc2)c(Sc2sc(-c3ccccc3)nc2[P+](c2ccccc2)(c2ccccc2)c2ccccc2)o1 | 4.85% (active) | -0.458% (active) | -9.1% (active) | 9.8% (active) | 8.1% (active) | 3.77% (active) | 15.2% | -0.528% (active)
16 | Oc1ccc(CCC2CCCC(CCc3ccc(OCCF)cc3)N2)cc1 (stereo unspecified) | 72.8% | 96.4% | 99.5% | 112% | 89% | 86% | 88.4% | 104%

Row | Structure (SMILES) | growth (T-47D breast) | growth (BT-549 breast) | growth (MDA-MB-435 melanoma) | growth (SW-620 colon) | growth (MCF7 breast) | growth (HCT-116 colon) | growth (HCC-2998 colon) | growth (KM12 colon)
17 | CC1(C)CC[C@]2(C(=O)Nc3ccccn3)CC[C@]3(C)C(=CC[C@@H]4[C@@]5(C)C/C(=C/c6ccncc6)C(=O)C(C)(C)[C@@H]5CC[C@]43C)[C@@H]2C1 | 13.3% | 35.7% | 14.8% | 20% | 21.7% | -1.02% (active) | 25% | -6.73% (active)
18 | O=c1c2sc3ncc(Br)cc3c2ncn1-c1cccc(Cl)c1 | 61.9% | 78.9% | 75.2% | 58.8% | 94.2% | 27.4% | 104% | 72.2%
19 | CC(=O)c1c(C)[nH]c(-c2nc3ccc(N4CCN(C)CC4)cc3[nH]2)c1-c1ccc2c(c1)OCCO2 | 37.7% | 63% | 34.9% | 59.7% | 10.5% | 32.1% | 45% | 48.9%
20 | Cc1cc(C)n(Cc2cc(C(C)(C)C)cc(C(C)(C)C)c2)c(=O)c1C#N | 79.3% | 88.5% | 102% | 101% | 88.4% | 79.3% | 116% | 97.5%
21 | COc1ccc(C2C(C#N)=C(N)Oc3c2sc2c(F)cccc32)cc1 (stereo unspecified) | 23.8% | 37% | -23.9% (active) | 25.1% | 15.4% | 8.94% (active) | 85.2% | 35.5%
22 | N#CC1=C(N)Oc2c(c(N)nn2-c2ccccc2)C1c1ccc(Cl)cc1Cl (stereo unspecified) | 77.6% | 97.8% | 103% | 100% | 98.3% | 94.4% | 106% | 99.3%
23 | C/C(=N\Nc1ccc2ccccc2n1)c1ccccn1 | 19.8% | 20.3% | 3.21% (active) | 10.3% | 8.28% (active) | -12% (active) | 18.1% | 6.76% (active)
24 | Nc1c(C(=O)Nc2cccc(Cl)c2)sc2ncc(Cl)cc12 | 49.6% | 68.8% | 77.5% | 66.6% | 84% | 19.6% | 78.2% | 63.3%
25 | CC(=O)O[C@H]1CC[C@@]2(C)C(=CC[C@@H]3[C@@H]2CC[C@]2(C)C(=O)N(O)C(=O)C[C@@H]32)C1 | 87.1% | 91.9% | 104% | 72.6% | 76% | 76.3% | 78.1% | 71.8%
26 | O=S(=O)(NCCNc1cc(-c2cn(-c3ccccc3)nc2-c2cccc(O)c2)ccn1)c1ccc(Br)cc1 | 10.5% | 45.6% | 22.4% | 32.4% | 13% | 24% | -61.8% (active) | 17.3%
27 | Cc1cc(C)c(NC(=O)c2sc3nc4c(cc3c2N)CCCC4)c(C)c1 | 36.2% | 56.4% | -13.6% (active) | 30.5% | 23.7% | 29.9% | 87.6% | 34.9%
28 | Nc1ncnc2nc(Br)[nH]c12 | 89.4% | 95.6% | 104% | 106% | 99.9% | 92.4% | 109% | 102%
29 | NC1(N)C=CC2=C(C=C1)C1(N)C3=C(C=CC(N)(N)C=C3)N2C2(N)C3=C(C=CC(N)(N)C=C3)N1C1=C2C=CC(N)(N)C=C1 | 74.5% | 52.4% | 89.8% | 95.4% | 76.2% | 90.2% | 105% | 93.6%
30 | Fc1ccc2nc(-c3cc(-c4ccc5c(c4)OCO5)n[nH]3)[nH]c2c1 | 50.4% | 27.5% | 46.4% | 37.2% | 59.3% | 49.6% | 71.9% | 16.1%
31 | COc1cnc2c(c1)C(=O)c1c-2n(CCCNC2=NCCS2)c(=O)c2cc([N+](=O)[O-])ccc12 | 14.4% | 35% | -92.7% (active) | -59% (active) | -51.3% (active) | -66.4% (active) | -61.2% (active) | -43.9% (active)
32 | COc1cccc(-c2nn(-c3ccccc3)cc2-c2ccnc(NCCCN)c2)c1 | 59.1% | 68.6% | -6.82% (active) | 43.5% | 41.8% | 45.1% | 65.6% | 71.9%
